HepG2 viability: kills HepG2 cells in TGF-b inhibitor counter-screen. HepG2 CAGA-GFP viability, ATP luminescence, 18 h. 0.76% of 410,000 active. Potency, µM (doses to about 46.1 µM), inactives show at the highest dose activity change, negative = cytotoxicity, most hits filed as cytotoxic
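CellTiter-Glo luminescence gave cytotoxicity after 18 hours at 37 degrees C. The cells were HepG2 CAGA-GFP in 1% FBS DMEM, stimulated with 500 pg/mL TGF-beta after compound addition. %Activity was normalised to no-cell wells (complete cell-killing) and DMSO (no toxicity), and curves were fitted and classified.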
S2 tox: reduces viability in counter-screen for ATXN expression inhibitors; 0.49% of 400,000 active; S2 cells (HEK-293 line with an ATXN2-luciferase reporter) viability, CellTiter-Fluor protease fluorescence, 24 h; Potency, µM (highest dose often 56.7 µM), usual class: cytotoxic; further: nearly all actives have a fitted effect of over 40% in size
ATXN2 expr inh: inhibitors of ATXN2 expression | HEK-293 ATXN2-luciferase reporter, luminescence, 24 h | Potency, µM (top dose mostly 57 µM), for the others: at the top dose activity change, negative = inhibition, hits mostly inhibitors | 0.72% of 360,000 active | AID 1745845; further: on the % scale 0 is the no-effect control and ±100 the full control effect; nearly all actives have a fitted effect of over 55% in size
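qHTS (up to 57 uM final) was run with 24 h compound exposure of reporter cells at 37 °C. Each well was multiplexed: SteadyGlo luminescence measured ATXN2-luciferase expression after a fluorogenic Gly-Phe-AFC viability readout (25 uM final).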
TGFb inhibitor: blocks TGF-b signaling; HepG2 CAGA-GFP TGF-b/SMAD3 reporter, GFP fluorescence, 18 h; TGF-beta stimulated, 500 pg/mL final; Potency, µM (doses to about 46.1 µM), without a hit: at the highest dose activity, negative = inhibition, most hits filed as inhibitors; 1.2% of 410,000 active; further: on the % scale 0 is the no-effect control and ±100 the full control effect; nearly all actives have a fitted effect of over 65% in size
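HEPG2 CAGA-GFP cells (1000/well, DMEM with 1% FBS) were pre-incubated 2 h at 37 degrees C, given compound by pin tool, then stimulated with TGF-beta at 500 pg/mL final for 18 h before per-cell GFP fluorescence imaging.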
TDP1 cell noCPT: qHTS for Inhibitors of human tyrosyl-DNA phosphodiesterase 1 (TDP1): qHTS in cells in absence of CPT | DT40 Tdp1-/- hTDP1 cells, no CPT, ATP luminescence, 48 h | Potency, µM (series often up to 46.2 µM), for the others: at the highest dose activity change, negative = growth inhibition, actives largely listed as inhibitors | 15% of 420,000 active | AID 686978, 2013; further: on the % scale 0 is the no-effect control and ±100 the full control effect; nearly all actives have a fitted effect of over 55% in size
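Growth of hTDP1-complemented DT40 Tdp1-knockout cells is measured by ATP luminescence after at least 48 hr compound exposure at 37 °C, with DMSO substituting for the 20 nM CPT used in the parallel screen.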
DT40 TDP1 CPT: DT40-hTDP1 cell growth loss with CPT. Potency, µM (doses to about 46.2 µM), for inactives: top-dose activity change, negative = growth inhibition, most hits filed as inhibitors. chicken DT40 Tdp1-/-;hTDP1 cells + 20 nM CPT, ATP luminescence, 48 h. 12% of 420,000 active. AID 686979; further: on the % scale 0 is the no-effect control and ±100 the full control effect; nearly all actives have a fitted effect of over 55% in size
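Chicken DT40 Tdp1-/- cells stably complemented with human TDP1 were seeded at 400 cells/well in medium containing 20 nM camptothecin, exposed to pin-transferred compounds, and grown at 37 °C for at least 48 hr. Viability was read as ATP luminescence.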
* = called active by the depositor; ! = a repeat was not active; [ ] = another dose, or the depositor's remark. Shown are actives, neighbours in structure and some others; about 17% of the full set was active somewhere. The call rests on the fitted dose curve; in most records, active means well fitted curve in the direction sought with a large enough effect; inconclusive means small, poorly fitted or top-dose-only effect, or another doubt; inactive means no such curve, though single readings can be large; an effect the other way counts as inactive or inconclusive. Potency means the concentration at half of the fitted maximal effect.

Screening COc1cc(NC(=S)NNC(=O)C(C)(C)O)cc(OC)c1 returned HepG2 viability 1%, S2 tox inactive, TGFb inhibitor -11%, TDP1 cell noCPT -4% and DT40 TDP1 CPT -7%.
CCN1CCN(c2c(Cl)cccc2NC(=O)c2cc3ccccc3o2)CC1 was read as HepG2 viability -38%, S2 tox inactive, ATXN2 expr inh -24%, TGFb inhibitor -15%, TDP1 cell noCPT 18µM* and DT40 TDP1 CPT inconclusive.
Screening CCOC(=O)c1ccccc1NC(=O)N1CCc2c(sc(C)c2CC)C1c1ccccc1 (centres undefined) returned HepG2 viability -36%, S2 tox inconclusive, ATXN2 expr inh 7%, TGFb inhibitor -21%, TDP1 cell noCPT 16µM* and DT40 TDP1 CPT inconclusive.
`C=CCn1c(SCc2ccc(Cl)cc2)nc2c1c(=O)[nH]c(=O)n2C` gave HepG2 viability 1%, S2 tox inactive, ATXN2 expr inh -2%, TGFb inhibitor 16%, TDP1 cell noCPT 21µM* and DT40 TDP1 CPT inconclusive.
`Cc1cccc(CSc2nc3ccccc3c(=O)n2C)c1` gave HepG2 viability -36%, S2 tox inactive, TGFb inhibitor inconclusive, TDP1 cell noCPT 18µM* and DT40 TDP1 CPT inconclusive.
For CCOc1ccc(CNC(=O)c2ccc(Sc3ccc(Cl)cc3)c(NC(C)=O)c2)cc1OC the results were HepG2 viability -33%, S2 tox inconclusive, ATXN2 expr inh -14%, TGFb inhibitor 11µM*!, TDP1 cell noCPT 21µM* and DT40 TDP1 CPT inconclusive.
For COc1cc2nccc(Oc3ccc(NC(=O)C4(C(=O)Nc5ccc(F)cc5)CC4)cc3)c2cc1OC the results were ATXN2 expr inh 19µM*.
Screening O=C1OCC/C1=C\c1ccccc1 returned HepG2 viability 1%, S2 tox inactive, ATXN2 expr inh 0%, TGFb inhibitor 0%, TDP1 cell noCPT 4% and DT40 TDP1 CPT -3%.
For CCCCOc1ccc(-c2n[nH]c(=S)n2Cc2ccccc2)cc1 the results were HepG2 viability -36%, S2 tox inactive, ATXN2 expr inh -6%, TGFb inhibitor 0%, TDP1 cell noCPT 26µM* and DT40 TDP1 CPT inconclusive.
Clc1ccccc1CNc1nc2ccccc2c2nc(-c3cccnc3)nn12 was read as HepG2 viability 0%, S2 tox inactive, ATXN2 expr inh 4%, TGFb inhibitor 1%, TDP1 cell noCPT -4% and DT40 TDP1 CPT -20%.
`CN(C(=O)c1ccc(NC(=O)Cc2ccc(NC(=O)C3CCN(C(=O)C4CCCCC4)CC3)cc2)cc1)C1CCCC1` gave HepG2 viability 0%, S2 tox inconclusive, ATXN2 expr inh 12%, TGFb inhibitor -6%, TDP1 cell noCPT 21µM* and DT40 TDP1 CPT inconclusive.
For Cn1c(/C(C#N)=C/c2ccccc2Br)nc2ccccc21 the results were HepG2 viability -53%, TDP1 cell noCPT 12µM* and DT40 TDP1 CPT 15µM*.
O=C(CNc1cccc(S(=O)(=O)N2CCOCC2)c1)N1CCc2ccccc21 was read as HepG2 viability 1%, S2 tox inactive, ATXN2 expr inh 48%, TGFb inhibitor -10%, TDP1 cell noCPT 4% and DT40 TDP1 CPT -5%.
Screening Cn1c(NCc2ccc3occc3c2)nc2cc(-c3cccc(C(F)(F)F)c3)sc2c1=O returned HepG2 viability -38%, S2 tox inactive, ATXN2 expr inh 11%, TGFb inhibitor inconclusive, TDP1 cell noCPT -29% and DT40 TDP1 CPT -18%.
Cn1c(=O)n(C)c2cc(N3CCCCC3)c(NC(=O)c3c(F)cccc3F)cc21 was read as HepG2 viability -37%, S2 tox inactive, ATXN2 expr inh -16%, TGFb inhibitor -42%, TDP1 cell noCPT 26µM* and DT40 TDP1 CPT 13µM*.
`CCN1C(=O)c2ccccc2Sc2ccc(NC(=O)c3ccc(C#N)cc3)cc21` gave HepG2 viability 3%, S2 tox inactive, ATXN2 expr inh 5%, TGFb inhibitor -1%, TDP1 cell noCPT 16µM* and DT40 TDP1 CPT 21µM*.
CCOc1ccc(S(=O)(=O)NCCc2csc3nc(-c4ccc(OC)c(OC)c4)nn23)cc1 was read as HepG2 viability -14%, TGFb inhibitor -13%, TDP1 cell noCPT inconclusive and DT40 TDP1 CPT inconclusive.
`Cc1ccc(-n2c(C)cc(C(=O)CSc3nncs3)c2C)cc1` gave HepG2 viability -19%, S2 tox inconclusive, ATXN2 expr inh 50%, TGFb inhibitor -19%, TDP1 cell noCPT 21µM* and DT40 TDP1 CPT 10µM*.
Screening COCCN1C(=O)CCC1(C)C(=O)NC1CCCC1 (centres undefined) returned HepG2 viability 2%, S2 tox inactive, ATXN2 expr inh -3%, TGFb inhibitor 4%, TDP1 cell noCPT 5% and DT40 TDP1 CPT -6%.
For CCc1ccccc1N(C)C(=O)CCc1nc(-c2ccc(C)cc2)no1 the results were HepG2 viability 7%, S2 tox inactive, ATXN2 expr inh -16%, TGFb inhibitor -18%, TDP1 cell noCPT inconclusive and DT40 TDP1 CPT inconclusive.
`O=C(c1ccccc1)N1N=C(C(F)(F)F)CC1(O)c1ccccc1O` (centres undefined) gave HepG2 viability 7.1µM*, S2 tox inconclusive, TGFb inhibitor 8.9µM*, TDP1 cell noCPT inconclusive and DT40 TDP1 CPT -7%.
`Cc1ccc2nc(N(CCCN(C)C)C(=O)c3ccc(S(=O)(=O)N4CCc5ccccc5C4)cc3)sc2c1` gave HepG2 viability -105%, S2 tox inconclusive, ATXN2 expr inh inconclusive, TGFb inhibitor inconclusive, TDP1 cell noCPT 5.8µM* and DT40 TDP1 CPT 5.2µM*.
Screening COc1ccccc1NS(=O)(=O)c1cc(NC(=O)c2ccncc2)ccc1N1CCCC1 returned HepG2 viability -1%, S2 tox inactive, ATXN2 expr inh -3%, TGFb inhibitor inconclusive, TDP1 cell noCPT 21µM* and DT40 TDP1 CPT inconclusive.

Screening data: PubChem BioAssay, National Center for Advancing Translational Sciences (NCATS)
